Test results: PubChem BioAssay AID1851 (National Center for Advancing Translational Sciences (NCATS), 2009)
Out of some 16,000 compounds screened, about 4,000 (25%) were called active. Another 26% or so got no clear call; they are omitted. Calls follow the shape of the dose curve; as a rule, active = well fitted curve in the direction sought with a large enough effect; inconclusive = small, poorly fitted or top-dose-only effect, or effect the other way; inactive = no such curve, though single readings can be large or run the other way. These entries were drawn from the full list.

Molecular target: Cytochrome P450 2C9 (Homo sapiens) (UniProt P11712)
Assay: Cytochrome panel assay with activity outcomes
Conditions: recombinant CYP, pro-luciferin dealkylation, luminescence, p450-cyp2c9; series mostly up to 57.1 µM
% is scaled to controls: 0 for no effect and ±100 for the full control effect.

Chain of Cytochrome P450 2C9 (Homo sapiens) (P11712 whole entry, looked up): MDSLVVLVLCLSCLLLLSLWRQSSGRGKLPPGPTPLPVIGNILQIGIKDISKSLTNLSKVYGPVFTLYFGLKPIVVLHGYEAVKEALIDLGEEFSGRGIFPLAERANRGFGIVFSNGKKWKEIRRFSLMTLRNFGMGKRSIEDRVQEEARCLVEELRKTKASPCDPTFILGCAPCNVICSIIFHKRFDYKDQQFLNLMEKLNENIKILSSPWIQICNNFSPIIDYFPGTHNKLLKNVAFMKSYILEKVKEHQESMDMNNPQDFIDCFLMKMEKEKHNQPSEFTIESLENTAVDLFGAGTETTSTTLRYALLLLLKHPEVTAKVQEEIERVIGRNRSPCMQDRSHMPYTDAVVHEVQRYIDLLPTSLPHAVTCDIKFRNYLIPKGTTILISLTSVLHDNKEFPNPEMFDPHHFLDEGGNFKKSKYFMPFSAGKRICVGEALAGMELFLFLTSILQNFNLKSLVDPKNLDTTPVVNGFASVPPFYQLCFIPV

Row | Structure (SMILES) | AC50 | activity, negative = inhibition
1 | Cc1ccc(Nc2ccc(-n3ccnc3)nn2)cc1C | 0.0794 µM (active) | –
2 | CN(C)CCCN1CC(C(=O)O)CC1=O (configuration not stated) | inactive | –
3 | CN(C)c1ncc2nc(CCc3ccccc3)c(=O)n(C3CC3)c2n1 | 12.6 µM (active) | –
4 | C[N+](C)(C)CCCCCCCCCC[N+](C)(C)C | inactive | –
5 | C#C[C@]1(O)CC[C@@H]2[C@H]3CCc4cc(OC)ccc4[C@@H]3CC[C@@]21C | inactive | –
6 | Cc1ccccc1NS(=O)(=O)c1cc(C(=O)Nc2cccc(N(C)S(C)(=O)=O)c2)ccc1C | 0.794 µM (active) | –
7 | CC(C)C(=O)NCCc1nc2ccccc2n1CCCOc1ccc(Cl)cc1 | 3.16 µM (active) | –
8 | FC(F)(F)c1ccccc1-c1cc(NCc2ccccc2)ncn1 | – | 1.84% [at 2.29 µM] (inactive)
9 | NC(=O)Nn1c(CCC(=O)O)ccc1-c1ccc(F)cc1 | inactive | –
10 | O=[N+]([O-])c1ccc(N2CCN(CCOc3nonc3-c3ccccc3)CC2)c(Cl)c1 | 22.4 µM (active) | –
11 | Cc1cnc(CNc2ccnc(-c3c(C)noc3C)n2)cn1 | – | 19.4% [at 2.29 µM] (inactive)
12 | O=C(NNC(=O)c1cc(-c2ccc(Cl)c(Cl)c2)nc2ccccc12)Nc1ccccc1 | 4.47 µM (active) | –
13 | Cc1cccc([C@@H]2CN(C)CCc3c2cc(O)c(O)c3Cl)c1 | inactive | –
14 | CCC(=O)NNC(=O)CCC(=O)Nc1ccccc1 | inactive | –
15 | Cc1ccc(S(=O)(=O)N=Nc2c(O)[nH]c3cc(O)c(C(=O)O)cc23)cc1 | – | 3.49% [at 11.4 µM] (inactive)
16 | COCCNc1ccnc(-c2ccccc2C)n1 | – | -5% [at 2.29 µM] (inactive)
17 | COc1ccc(/C=N/NC(=O)c2cccc([N+](=O)[O-])c2)cc1OS(=O)(=O)c1ccc(C)cc1 | 0.891 µM (active) | –
18 | C=CCNC(=O)c1csc(-c2ccccc2)n1 | 15.8 µM (active) | –
19 | CN1CCc2nc(N)nc(-c3nc(N)nc4c3CN(C)CC4)c2C1 | – | 5.01% [at 11.4 µM] (inactive)
20 | O=c1c(-c2ccccc2)nc2cnc(N3CCOCC3)nc2n1CCc1ccccc1 | 7.94 µM (active) | –
21 | COC(=O)[C@@]1(Cc2ccc(F)cc2)[C@H]2c3cc(C(=O)N4CCCC4)n(Cc4c(CO)[nH]cc(C)c4=O)c3C[C@H]2CN1C(=O)c1ccccc1 | 10 µM (active) | –
22 | CC(C)(C)N(NC(=O)Nc1ccccc1)C(=O)c1ccccc1Cl | 14.1 µM (active) | –

Row | Structure (SMILES) | AC50 | activity, negative = inhibition
23 | O=C1CC(c2ccc3c(c2)OCO3)Sc2nc3ccccc3n21 (configuration not stated) | 3.16 µM (active) | –
24 | Cc1ccc(-c2csc(N3CCC(NS(=O)(=O)c4ccc5c(c4)OCCO5)CC3)n2)cc1 | 3.55 µM (active) | –
25 | CCOC(=O)CCN1C(=O)[C@H]2[C@H]3[C@H](O)[C@H](O)C/C(=N/OC[C@@H](O)COCc4ccco4)[C@@H]3CC[C@@H]2C1=O | – | -5.27% [at 11.4 µM] (inactive)
26 | CCCC1(C(=O)OC)C=C2C(=C(c3ccccc3)C(=O)C2C)CN1 (configuration not stated) | 5.01 µM (active) | –
27 | C[C@@H](CNC(N)=O)NC(N)=O | – | 20.8% [at 11.4 µM] (inactive)
28 | C/C(=C\c1ccco1)C1C(C#N)=C(N)Oc2n[nH]c(-c3ccccc3)c21 (configuration not stated) | 0.0891 µM (active) | –
29 | CCC(C)NS(=O)(=O)c1ccc(OCC(=O)NCC2CCCO2)cc1 (configuration not stated) | inactive | –
30 | O=C(c1ccccc1)c1ccc2nc(-c3ccc(NC(=O)c4ccccc4Br)cc3)[nH]c2c1 | 2 µM (active) | –
31 | CC(=O)N1c2ccc(S(=O)(=O)CCC(=O)O)cc2CC1C (configuration not stated) | inactive | –
32 | CCOc1cc(/C=N/n2cnnc2)c(Br)cc1O | 10 µM (active) | –
33 | CCC(=O)OCN1C(=O)C=CC1=O | – | 22.6% [at 11.4 µM] (inactive)
34 | BrC(c1cccc2ccccc12)c1cccc2ccccc12 | 3.16 µM (active) | –
35 | CN(C)CCNC(=O)Cn1nc(-c2ccc(Cl)cc2)ccc1=O | inactive | –
36 | Cc1cnc(CNc2ncnc3ccc(-c4ccoc4)cc23)cn1 | – | 11.8% [at 2.29 µM] (inactive)
37 | Cc1ccc(C(=O)N/C(=C\c2ccc(Br)cc2)c2nc(=S)[nH][nH]2)cc1 | 8.91 µM (active) | –
38 | CN(C)Cc1ccccc1-c1cc(NCc2ccccc2)ncn1 | – | -1.3% [at 2.29 µM] (inactive)
39 | CCOC(=O)c1c(C)nc2c(c1-c1ccc(OC)cc1)C(=O)CC(C)(C)C2 | 15.8 µM (active) | –
40 | C#C[C@@]1(O)CC[C@@H]2[C@@H]3CCC4=CC(=O)CC[C@@H]4[C@H]3CC[C@]21CC | inactive | –
41 | CN(C)c1ccc(N=C/C=C2\N(C)c3ccccc3C2(C)C)cc1 | inactive | –
42 | O=C1CCCCC(=O)c2ccccc2N1 | inactive | –
43 | COc1cc([C@H](O)CO)ccc1O | inactive | –
44 | Cc1ccc(C(=O)N/N=C/c2ccc(S(=O)(=O)O)o2)c(Cl)c1 | inactive | –

Row | Structure (SMILES) | AC50 | activity, negative = inhibition
45 | CCC/C=C(\CCC)C(NC(=O)OCC(C)C)c1ccc(C(=O)OC)cc1 (configuration not stated) | 3.98 µM (active) | –
46 | Cc1cc(NC(=O)Nc2ccc(N(C)C)cc2)c2cc(F)cc(F)c2n1 | 6.31 µM (active) | –
47 | Cc1ccc(CC(=O)N2CCN(c3cccc(C(F)(F)F)c3)CC2)cc1 | 14.1 µM (active) | –
48 | NC(=O)C1(N2CCCCC2)CCN(C(=S)Nc2ccc(Cl)cc2)CC1 | inactive | –
49 | Cc1ccc(OC[C@H](O)[C@H](C)NC(C)C)c2c1CCC2 | inactive | –
50 | CCOC(=O)COc1ccc(/C=C/[N+](=O)[O-])c(OCC(=O)OCC)c1 | 7.94 µM (active) | –
51 | CCN1CCC[C@H]1CNC(=O)c1cc(S(N)(=O)=O)ccc1OC | inactive | –
52 | Cc1c(NC(=O)Cn2ccc([N+](=O)[O-])n2)c(=O)n(-c2ccccc2)n1C | inactive | –
53 | Clc1cccc(N/N=C/c2ccc(N3CCOCC3)cc2)c1 | inactive | –
54 | CC(C)NC[C@@H](O)COc1ccc(COCCOC(C)C)cc1 | inactive | –
55 | CC1(c2ccccc2)NC(=O)N(CC(=O)NCCC2=CCCCC2)C1=O (configuration not stated) | 25.1 µM (active) | –
56 | Oc1ccccc1CNCc1ccccc1O | – | -4.69% [at 11.4 µM] (inactive)
57 | CO[C@@H]1/C=C\CC(=O)N[C@@H](C)C(=O)OC[C@H](NS(=O)(=O)c2ccc(C)cc2)[C@H](C)/C=C\CC(=O)OC[C@H]1C | – | 14.6% [at 11.4 µM] (inactive)
58 | O=C(Cc1ccccc1)N/N=C\c1ccc(Br)o1 | 12.6 µM (active) | –
59 | CCOC(=O)c1ccc(NC(=O)CC2NCCNC2=O)cc1 (configuration not stated) | inactive | –
60 | COc1ccc2[nH]cc(CCNc3cc(-c4cccc(C#N)c4)ncn3)c2c1 | – | -22.1% [at 2.29 µM] (inactive)
61 | Cc1ccc(-n2c(-c3ccc(Br)cc3)c[n+]3c2CCc2ccc4cccnc4c2-3)cc1 | inactive | –
62 | O=C(Cc1ccc(Cl)cc1)Nc1cccc(-c2nnc(-c3ccco3)o2)c1 | 0.178 µM (active) | –
63 | Cn1c(=O)c2c(nc(N3CCN(c4ccccn4)CC3)n2Cc2ccccc2Cl)n(C)c1=O | 3.55 µM (active) | –
64 | CC(C)CO/N=C1/C[C@@H](O)[C@@H](O)[C@@H]2[C@@H]3C(=O)N(Cc4ccc5c(c4)OCO5)C(=O)[C@H]3CC[C@@H]12 | – | -17.6% [at 11.4 µM] (inactive)
65 | CC(C)NC[C@H](O)c1cc(O)cc(O)c1 | inactive | –
66 | CC1(C)Cc2c(sc3nc(SCC(=O)NCc4ccccc4)n(-c4ccccc4)c(=O)c23)CS1 | 6.31 µM (active) | –

Row | Structure (SMILES) | AC50 | activity, negative = inhibition
67 | CC(C)C(=O)Nc1ccc(NC(=O)c2cccnc2)cn1 | inactive | –
68 | COc1ccccc1NC(=O)Cn1cncc1-c1ccc([N+](=O)[O-])cc1 | inactive | –
69 | C=CCN1CCc2cc(O)c(O)cc2[C@H](c2ccccc2)C1 | inactive | –
70 | COC(=O)c1sccc1-c1ccc(C(=O)Nc2cccc(Cl)c2)o1 | 10 µM (active) | –
71 | CC(C)CC1NC(=S)N(C2CCCCC2)C1=O (configuration not stated) | 17.8 µM (active) | –
72 | CN(C)c1ncc2nc(-c3ccc(Cl)cc3)c(=O)n(Cc3cccs3)c2n1 | inactive | –
73 | C[C@@H]1c2ccccc2CN1CC1=NCCN1 | inactive | –
74 | Cc1nc2ccccc2nc(C)c1=NO | inactive | –
75 | Cc1noc(C)c1-c1ccc2ncnc(N3CCN(C)CC3)c2c1 | – | -6.38% [at 2.29 µM] (inactive)
76 | Cc1cc(C(=O)N[C@@H](c2ccccc2)[C@]2(C)C[C@H]2[C@@H](C)C(=O)Nc2ccc3ccccc3c2)n(C)n1 | 3.98 µM (active) | –
77 | Nc1ncnc2c1nc(-c1ccccc1)n2[C@H]1O[C@@H](CO)[C@@H](O)[C@H]1O | – | 9.27% [at 11.4 µM] (inactive)
78 | Cc1nn(Cc2c(F)c(F)c(F)c(F)c2F)c(C)c1NC(=O)c1cccc(COc2ccccc2Cl)c1 | 8.91 µM (active) | –
79 | CC(C)C[C@H](NC(=O)[C@@H]1O[C@H]1C(=O)O)C(=O)NCCCCN=C(N)N | inactive | –
80 | C=CCn1c(SCC)nc2sc3c(c2c1=O)CCc1ccccc1-3 | 10 µM (active) | –
81 | CCS(=O)(=O)c1ccc(C(=O)Nc2ccccc2)c(Cl)c1Cl | 10 µM (active) | –
82 | O=C(COC(=O)c1cccc(S(=O)(=O)N2CCOCC2)c1)Nc1nc(-c2ccccc2Cl)cs1 | 4.47 µM (active) | –
83 | CNC(=O)c1sc(SC)cc1-c1ccc(Cl)cc1 | 5.62 µM (active) | –
84 | CN1/C(=C\C=[N+](C)c2ccccc2)C(C)(C)c2ccccc21 | inactive | –
85 | CN1CCCC2(CCN(S(=O)(=O)c3ccccc3)CC2)C1 | inactive | –
86 | Nc1nc(N)c(CCCCc2ccccc2)c(N)n1 | – | 5.71% [at 11.4 µM] (inactive)
87 | NCCNS(=O)(=O)c1cccc2cnccc12 | inactive | –
